Compound activity as filed in PubChem BioAssay.
D1 antagonist: Antagonist of Human D 1 Dopamine Receptor: qHTS; activity change, negative = inhibition, % at 10 µM; HEK293 TREx D1 cells, calcium flux, dopamine EC80; stronger effect = lower value; D(1A) dopamine receptor (Homo sapiens), P21728; AID 504652, 2011; hit rate 3.2% among 360,000; in the data active means activity change below about -30%
Target sequence (P21728 whole entry, looked up): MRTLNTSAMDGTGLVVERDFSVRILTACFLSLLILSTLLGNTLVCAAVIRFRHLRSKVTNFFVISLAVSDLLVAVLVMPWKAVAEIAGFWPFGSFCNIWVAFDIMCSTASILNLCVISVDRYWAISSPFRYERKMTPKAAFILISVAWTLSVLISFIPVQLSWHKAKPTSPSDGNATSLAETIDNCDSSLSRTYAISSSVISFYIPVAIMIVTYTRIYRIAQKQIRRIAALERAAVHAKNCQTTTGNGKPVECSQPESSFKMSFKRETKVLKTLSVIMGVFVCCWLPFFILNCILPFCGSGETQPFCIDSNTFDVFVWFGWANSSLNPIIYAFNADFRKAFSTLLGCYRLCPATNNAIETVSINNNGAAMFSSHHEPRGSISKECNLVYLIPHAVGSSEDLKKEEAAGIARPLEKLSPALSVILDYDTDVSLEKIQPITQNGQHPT
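Allosteric or orthosteric antagonism assessed as attenuation of the calcium response to EC80 dopamine, added 180 s after compound, in induced HEK293 Trex D1 cells loaded with no-wash calcium dye.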
TRHR agonist: qHTS for Small Molecule Agonists and Allosteric Enhancers of Human TRH Receptor: Primary Screen for Agonists; Thyrotropin-releasing hormone receptor (Homo sapiens), P34981; TRHR cells, calcium flux fluo-8, FDSS agonist mode; activation, % at 2 µM; hit rate 0.18% among 360,000
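TRHR-expressing cells, plated overnight in medium with 10% serum, were loaded with fluo-8 calcium dye at room temperature. After a 10 s baseline, library compound was pin-added and calcium release was recorded kinetically (ex 480/em 530) as agonist response.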
TRHR enhancer: qHTS for Small Molecule Agonists and Allosteric Enhancers of Human TRH Receptor: Primary Screen for Enhancers. hit rate 0.66% among 360,000. Thyrotropin-releasing hormone receptor (Homo sapiens), P34981. TRHR cells, fluo-8 calcium fluorescence, EC20 TRH enhancement. enhancement, % at 2 µM; in the data active means enhancement above about 30%
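TRHR-expressing cells loaded with fluo-8 calcium dye were read kinetically (ex 480/em 530) during compound addition, then stimulated with an EC20 of TRH (10 nM final). Enhancement of the Gq-mediated intracellular calcium response was scored.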
D1 PAM: Potentiators of Human D1 Dopamine Receptor: qHTS; D(1A) dopamine receptor (Homo sapiens), P21728; HEK293 TREx D1 cells, calcium flux, dopamine EC20 potentiation; potentiation, % at 10 µM; hit rate 0.036% among 360,000; AID 504651, 2011; in the data active means potentiation above about 30%
D1 agonist: Allosteric Agonists of the Human D1 Dopamine Receptor: qHTS; D(1A) dopamine receptor (Homo sapiens), P21728; HEK293 T-REx D1 cells, calcium flux, agonist mode; activation, % at 2 µM; hit rate 1% among 360,000
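Tetracycline-induced HEK293 TREx D1 cells, force-coupled to calcium signalling, were dye-loaded with a no-wash calcium kit. Compound was pin-added after a 10 s baseline. Fluorescence was read kinetically at 1 cycle/s for 180 s, with calcium rises flagged as agonism.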
Each line names hits and unclear results; the compound was inactive in the other large screens; ! = repeats disagree. Only some compounds are listed: those with a hit (about 4.7% of all), similar ones and a draw of the others. Unless noted, no stated cut-off is given here; in the data, active means activation above about 30%; inactive means the rest.

CCC1=NN2C(=N)/C(=C/c3ccc(OS(=O)(=O)c4ccccc4)c(OC)c3)C(=O)N=C2S1	none
Cc1ccc(C(=O)OCC(=O)Nc2ccc3c(c2)OCO3)cc1S(=O)(=O)N1CCOCC1	D1 antagonist -77
COc1ccccc1NS(=O)(=O)c1ccc(NC(=O)N2CCCCC2)cc1	D1 antagonist -46
CC1CCN(CCCCOc2ccc([N+](=O)[O-])cc2)CC1	D1 antagonist -44
CCCC(C(=O)NCc1cccc(Cl)c1)N1Cc2ccccc2C1=O (centres undefined)	none
Fc1ccc(Nc2nc(N3CCOCC3)c3ccccc3n2)cc1	none
C=C(C)CN1C(=O)c2ccccc2C1=O	none (no result: D1 antagonist)
O=S(=O)(c1ccc(C(F)(F)F)cc1)N1CCN(CCOc2ccccc2)CC1	D1 antagonist -39
Cc1ccccc1N1CCN(C(=O)NCc2cccc(Cl)c2)CC1	none
COc1cccc(N2CCN(C(=O)c3cc4cc5cc(C)ccc5nc4s3)CC2)c1	none
CCCCCCC#Cc1cncc(C(=O)NNC(=O)Nc2cc(Cl)cc(Cl)c2)c1	none
Cc1ccccc1CSc1cn(CCNC(=O)c2cccs2)c2ccccc12	none
C[C@H]1c2cccc(O)c2C(O)=C2C(=O)[C@]3(O)C(O)=C(C(N)=O)C(=O)[C@@H](N(C)C)[C@@H]3[C@@H](O)[C@@H]21	D1 antagonist -83.5
Cc1ccc(-n2nc(C)c3nc(CCC(=O)Nc4cccc(C)c4C)c(=O)n(C)c32)cc1	none
Cc1cc(C(C)(C)C)cc(C)c1CCNC(=O)c1c(C)noc1C	none
N#Cc1ccc(S(=O)(=O)N2CCN(S(=O)(=O)c3ccc4c(c3)OCCO4)CC2)cc1	none
CCCc1sc(N)nc1-c1ccc(C)cc1	D1 antagonist -60
CNC(=O)COc1coc(CN2CCN(c3ccccc3F)CC2)cc1=O	none
CC1=C(C(=O)NCc2ccccc2Cl)C2(CCCCCC2)OC1=O	none
Cc1ccccc1-n1c2nc(=O)n(C)c(=O)c-2cc2ccccc21	none
CSc1ccc(N2CCN(CCCNC(=O)Nc3ccccc3F)CC2)cc1	D1 agonist 75
Cn1c(NC(=O)c2cc(Br)ccc2Cl)cc(=O)n(C)c1=O	D1 agonist 33
Cc1ccc(S(=O)(=O)N2[C@@H](c3ccccc3F)C(C(=O)O)=CC[C@H]2c2ccc(Cl)c(Cl)c2)cc1	D1 agonist 58
COc1ccccc1N1CCN(C(=O)c2cc3c(s2)CCC3)CC1	none
COCC(C)NC(=O)c1cnn2c(C(F)F)cc(-c3ccccc3)nc12 (centres undefined)	none
O=C(NCCc1ccccc1Cl)C1CCC(=O)N(C2CCCCCC2)C1 (centres undefined)	none
COc1ccc(CNC(=O)C2CCN(C(=O)c3cccc(Cl)c3)CC2)cc1	D1 antagonist -35.3
CCN(CC)S(=O)(=O)c1cc(NC(=O)c2ccc(Br)s2)ccc1C	D1 antagonist -33
CCN1C(=NCC(C)C)N[C@@H](c2cccc(F)c2)C(C(=O)OC)=C1C	D1 antagonist -33!
Cc1ccccc1S(=O)(=O)N1CCN(S(=O)(=O)c2ccc3c(c2)OCCO3)CC1	none
O=C(NCCCCCCNC(=O)c1ccccc1O)c1ccccc1O	D1 antagonist -42
COc1ccc(O)c(CN2CCN(CCCc3ccccc3)C(CCO)C2)c1 (centres undefined)	none
O=C(O)Cc1ccc(NC(=O)c2ccc3c(c2)C(=O)N(CC2CCCO2)C3=O)cc1 (centres undefined)	D1 antagonist -39
CC1CCCN(C2(O)C(=O)Nc3ccc(Cl)cc32)C1 (centres undefined)	none
O=C(NCCCN1CCN(c2ccccc2F)CC1)c1nnc(Cc2ccc(Cl)cc2Cl)o1	D1 antagonist -55
NC1=NN=C(N2N=C(c3ccc(Br)cc3)CC2(O)C(F)(F)F)n2ncnc2C1 (centres undefined)	D1 antagonist -45
CCc1cccc(C)c1NC(=O)Cn1ncc2c3ccccc3n(Cc3ccccc3)c2c1=O	none
Cc1ccccc1Nc1cccc2nonc12	D1 agonist 40
Cc1cc(C)cc(NS(=O)(=O)c2coc(C(N)=O)c2)c1	none
COc1cccc(/C=c2\s/c(=C/C(=O)c3ccc(C)cc3)[nH]c2=O)c1OC	none
CCCNC(=S)N1CCN(C(c2ccccc2)c2ccccc2)CC1	D1 antagonist -32.8
CCOc1ccccc1NC(=O)Cn1c(=O)n(-c2ccccc2)c(=O)c2c1c1cc(C)ccc1n2C	none
Cc1ccc2nc(N3CCC(C(=O)NCc4ccc(F)cc4)CC3)[nH]c2c1	none
Cc1cccc(NC(=O)Cn2cc(C(=O)C3CCCCC3)c3ccccc32)c1	D1 antagonist -30
O=C(Nc1ccc(Cl)cc1)Nc1nc(-c2ccccc2O)cs1	D1 antagonist -37
Cc1cc(C)c2nc(-c3cccc(Cl)c3)c(C)c(C(=O)N3CCOCC3)c2c1	TRHR enhancer 32.7
CCCCN1CC(c2nc3ccccc3n2CCCCOc2ccc(C)c(C)c2)CC1=O (centres undefined)	none
N#Cc1ccccc1S(=O)(=O)N1CCN(C(=O)[C@H](Cc2ccccc2)NC(=O)c2ccco2)CC1	D1 antagonist -34
Cc1ccc(CNC(=O)CCCCn2c(=O)c3ccccc3n(Cc3c(C)cc(C)cc3C)c2=O)cc1	none
COc1ccc(-c2ccc(-c3noc(-c4ccccc4)n3)c(OC)n2)cc1	D1 antagonist -46
Cc1ccc(N(C)C(=O)c2cnc(N3CCOCC3)c3ccccc23)cc1C	D1 antagonist -37
Cc1[nH]c2ccccc2c1/C=N/Nc1ccc([N+](=O)[O-])cc1	TRHR agonist 38, D1 agonist 125
Cc1cc(C)c(OCC(=O)Nc2ccc(N3CCOCC3)cc2)c(Br)c1	none
Cc1ccc(C(=O)COC(=O)c2cccc(NC(=O)c3ccc(Cl)cc3Cl)c2)cc1	none
Cc1nc(CS(=O)(=O)c2ccccn2)sc1C(=O)NNC(=O)c1ccccc1	D1 antagonist -31.8
CCc1ccc(CNC(=O)c2ccc(NC(=O)N3CCSc4ncccc43)cc2)cc1	none
O=C(CCCO)CCCCCCCCC[C@H]1N[C@H](CO)[C@@H](O)[C@@H]1O	D1 antagonist -45
Cn1cc(Br)c(C(=O)N/N=C/c2cc3ccccc3nc2Cl)n1	none
CC(C)(C)c1ccc(OCC(=O)N2CCCCCC2)c(Br)c1	D1 antagonist -35
Cc1nc2ccccc2n1C1CCN(CC(=O)Nc2ccccc2Br)CC1	D1 agonist 52
CSc1cccc(NC(=S)NCCCN2CCN(c3ccc(F)cc3)CC2)c1	D1 antagonist -76
CCCCc1nnc(NC(=O)C2CC(=O)N(c3ccc4c(c3)OCCO4)C2)s1 (centres undefined)	none
